Test results: PubChem BioAssay
For part of these data: Measured potencies and affinities stand elsewhere. Calls of active or inactive are those of the source. Unless noted, no rule for the calls is given here.

Key:
[1] = antimalarial activity against Dd2 strain (AID 2302;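 active = growth inhibition above 50% at the single 2 µM test dose, taken to imply half-maximal potency below 2 µM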;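 also: 0% = DMSO untreated growth and 100% = chloroquine plus artemisinin killed control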); conditions: P. falciparum Dd2 in RBCs, LDH growth readout, 72 h; at 2 µM; active compounds read high
[2] = human hepatoma cell viability loss – ATP luminescence, cytotoxicity control for P. falciparum antimalarial project, primary screen (AID 2303;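 active = inhibition above 50%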;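 also: 0% = DMSO wells and 100% = digitonin-killed cells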); conditions: HepG2 viability, 24-48 h, at 10 µM, active compounds read high
[3] = target: L-lactate dehydrogenase (Plasmodium falciparum (isolate CDC / Honduras)) (UniProt Q27743); test: PfLDH activity inhibition – cell lysate, 3D7 strain, counter-screen for P. falciparum growth inhibition project (AID 2304);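 also: 0% = vehicle and 100% = reference inhibitor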; conditions: P. falciparum 3D7 crude extract, LDH APAD/NBT absorbance; at 2 µM; active compounds read high
Sequence of L-lactate dehydrogenase (Plasmodium falciparum (isolate CDC / Honduras)) (Q27743 whole entry, looked up): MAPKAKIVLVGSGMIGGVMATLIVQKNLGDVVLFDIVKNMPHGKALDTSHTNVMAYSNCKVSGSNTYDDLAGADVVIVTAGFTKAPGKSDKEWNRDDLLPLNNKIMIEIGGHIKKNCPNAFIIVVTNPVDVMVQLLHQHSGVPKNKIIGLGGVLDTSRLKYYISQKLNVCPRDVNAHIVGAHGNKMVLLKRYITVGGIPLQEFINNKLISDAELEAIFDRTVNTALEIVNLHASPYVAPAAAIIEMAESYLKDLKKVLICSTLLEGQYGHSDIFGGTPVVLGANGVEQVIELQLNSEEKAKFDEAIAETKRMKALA

[4] = inhibition of 3D7 malaria parasite growth – strain 3D7 (AID 2306);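 also: 0% = DMSO wells and 100% = chloroquine plus artemisinin control wells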; conditions: P. falciparum 3D7 erythrocytic growth, LDH absorbance, 72 h; at 2 µM; active compounds read high
[5] = target: Calcium-dependent protein kinase 1 (Plasmodium falciparum (isolate 3D7)) (UniProt P62344); test: PfCDPK1 kinase inhibitors, biochemical, TCAMS library (AID 1159585; cut-off not given, nearly all actives have IC50 up to about 0.98 µM;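 also: inhibitors leave more ATP so luminescence rises with inhibition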); conditions: recombinant PfCDPK1, Kinase-Glo ATP depletion luminescence
Sequence of Calcium-dependent protein kinase 1 (Plasmodium falciparum (isolate 3D7)) (P62344 whole entry, looked up): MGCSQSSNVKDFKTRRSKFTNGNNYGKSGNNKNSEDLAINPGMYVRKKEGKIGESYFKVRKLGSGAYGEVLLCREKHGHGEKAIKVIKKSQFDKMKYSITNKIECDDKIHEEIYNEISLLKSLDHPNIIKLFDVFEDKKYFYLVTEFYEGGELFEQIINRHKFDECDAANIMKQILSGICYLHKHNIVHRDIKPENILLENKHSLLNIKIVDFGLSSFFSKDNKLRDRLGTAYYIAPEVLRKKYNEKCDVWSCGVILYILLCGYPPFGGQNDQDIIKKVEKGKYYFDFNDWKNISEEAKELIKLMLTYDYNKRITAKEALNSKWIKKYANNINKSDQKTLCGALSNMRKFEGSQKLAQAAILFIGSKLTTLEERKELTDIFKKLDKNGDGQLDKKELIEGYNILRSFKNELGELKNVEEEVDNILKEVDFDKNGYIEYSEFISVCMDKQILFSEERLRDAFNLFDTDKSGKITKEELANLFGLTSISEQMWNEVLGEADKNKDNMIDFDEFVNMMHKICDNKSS

[6] = target: Plasmodium falciparum protein kinase 6 (PK6, PF3D7_1337100) (UniProt Q8IDW1); test: PfPK6 kinase inhibitors, biochemical, TCAMS library (AID 1159586); conditions: recombinant PfPK6, Kinase-Glo ATP depletion luminescence
Sequence of Plasmodium falciparum protein kinase 6 (PK6, PF3D7_1337100) (Q8IDW1 1-305): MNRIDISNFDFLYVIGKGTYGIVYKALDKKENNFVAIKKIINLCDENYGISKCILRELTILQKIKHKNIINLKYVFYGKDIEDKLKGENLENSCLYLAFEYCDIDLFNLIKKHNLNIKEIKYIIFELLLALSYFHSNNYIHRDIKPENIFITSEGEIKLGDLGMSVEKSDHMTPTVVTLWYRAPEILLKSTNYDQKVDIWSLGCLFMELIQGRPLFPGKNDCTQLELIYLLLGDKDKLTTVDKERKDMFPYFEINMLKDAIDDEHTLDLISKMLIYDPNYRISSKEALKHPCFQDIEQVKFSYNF

[7] = target: Protein kinase 7 (PK7), Plasmodium falciparum 3D7 (PF3D7_0213400) (UniProt Q7YTF7); test: inhibition of Plasmodium PK7 catalytic activity – biochemical, TCAMS antimalarial set, Kinase-Glo luminescence (AID 1159587); conditions: recombinant PfPK7, Kinase-Glo ATP depletion luminescence
Sequence of Protein kinase 7 (PK7), Plasmodium falciparum 3D7 (PF3D7_0213400) (Q7YTF7 1-343): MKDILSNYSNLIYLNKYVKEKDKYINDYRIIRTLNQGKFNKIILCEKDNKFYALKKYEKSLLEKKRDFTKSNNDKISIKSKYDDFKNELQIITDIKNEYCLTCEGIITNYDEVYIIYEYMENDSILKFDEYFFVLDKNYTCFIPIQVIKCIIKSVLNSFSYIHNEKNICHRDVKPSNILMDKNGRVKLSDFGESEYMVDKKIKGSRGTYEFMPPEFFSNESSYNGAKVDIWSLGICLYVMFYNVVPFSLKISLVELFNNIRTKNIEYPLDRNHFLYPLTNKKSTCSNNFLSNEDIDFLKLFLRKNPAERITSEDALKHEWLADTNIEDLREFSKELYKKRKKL

[8] = target: Calcium-dependent protein kinase 4 (Plasmodium falciparum (isolate 3D7)) (UniProt Q8IBS5); test: PfCDPK4 kinase inhibitors, biochemical, TCAMS library (AID 1159588; cut-off not given, nearly all actives have IC50 up to about 0.91 µM); conditions: recombinant PfCDPK4, Kinase-Glo ATP depletion luminescence
Sequence of Calcium-dependent protein kinase 4 (Plasmodium falciparum (isolate 3D7)) (Q8IBS5 whole entry, looked up): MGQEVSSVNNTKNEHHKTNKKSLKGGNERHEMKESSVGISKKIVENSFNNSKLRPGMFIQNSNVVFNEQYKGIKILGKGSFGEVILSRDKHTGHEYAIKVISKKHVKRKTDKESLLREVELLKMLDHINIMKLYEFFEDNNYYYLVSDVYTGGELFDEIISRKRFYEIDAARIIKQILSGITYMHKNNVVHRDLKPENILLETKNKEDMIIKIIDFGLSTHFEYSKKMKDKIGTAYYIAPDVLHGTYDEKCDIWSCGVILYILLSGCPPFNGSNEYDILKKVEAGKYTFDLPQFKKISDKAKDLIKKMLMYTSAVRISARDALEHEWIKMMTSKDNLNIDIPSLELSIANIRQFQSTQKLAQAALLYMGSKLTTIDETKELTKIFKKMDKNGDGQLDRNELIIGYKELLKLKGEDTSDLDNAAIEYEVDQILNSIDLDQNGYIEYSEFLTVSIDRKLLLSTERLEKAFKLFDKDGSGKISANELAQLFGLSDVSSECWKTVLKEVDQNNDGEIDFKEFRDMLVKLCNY

NC(=NCCCCCCCCN=C(N)Nc1ccc(Cl)cc1)Nc1ccc(Cl)cc1
inactive: inhibition [2] 10% | inhibition [3] -5% | outcome [5] | outcome [6] | outcome [7] | outcome [8]
active: growth inhibition [1] 89% | growth inhibition [4] 93%

Cc1cc(N[C@@H](Cc2ccccc2)C(=O)NCCc2ccccc2)nc(NCC2CCCCC2)n1
inactive: inhibition [2] 24% | inhibition [3] -2% | outcome [5] | outcome [6] | outcome [7] | outcome [8]
active: growth inhibition [1] 95% | growth inhibition [4] 101%

NCCCNc1ccnc2cc(Cl)ccc12
active: growth inhibition [4] 101%
inactive: growth inhibition [1] 25% | inhibition [2] 14% | inhibition [3] 0% | outcome [5] | outcome [6] | outcome [7] | outcome [8]

Cc1cc(C(=O)Nc2ccc3c(c2)CCN3C2CCN(Cc3cccc4cc[nH]c34)C2)no1 (configuration not stated)
inactive: inhibition [2] -1% | inhibition [3] 1% | outcome [5] | outcome [6] | outcome [7] | outcome [8]
active: growth inhibition [1] 96% | growth inhibition [4] 97%

Fc1ccc2nc(-c3ccc(-c4ccc(CNCCc5ccncc5)cc4)cc3)[nH]c2c1
active: growth inhibition [1] 97% | growth inhibition [4] 100%
inactive: inhibition [2] 23% | inhibition [3] 0% | outcome [5] | outcome [6] | outcome [7] | outcome [8]

COc1ccc(CCN(C)CCOc2ccc(NC(=O)c3cccc4c(=O)c5cc(SC)ccc5[nH]c34)cc2)cc1OC
active: growth inhibition [1] 82% | inhibition [2] 52% | growth inhibition [4] 97%
inactive: inhibition [3] 0% | outcome [5] | outcome [6] | outcome [7] | outcome [8]

C#Cc1cccc(NC(=O)[C@H](CC2CCCCC2)Nc2ccc(C#N)c3ccccc23)c1
inactive: inhibition [2] 48% | inhibition [3] -1% | outcome [5] | outcome [6] | outcome [7] | outcome [8]
active: growth inhibition [1] 99% | growth inhibition [4] 100%

O=C(Nc1ccc(-c2cccc(-c3nc4ccc(C(F)(F)F)cc4[nH]3)c2)cc1)c1ccncc1
active: inhibition [2] 63% | growth inhibition [4] 101%
inactive: growth inhibition [1] 23% | inhibition [3] -4% | outcome [5] | outcome [6] | outcome [7] | outcome [8]

O=C(CCc1cccc(O)c1)NCC(NCCCNc1cc(=O)c2ccccc2[nH]1)c1cc(Br)cc(Br)c1 (configuration not stated)
active: growth inhibition [4] 86%
inactive: growth inhibition [1] 37% | inhibition [2] -6% | inhibition [3] -4% | outcome [5] | outcome [6] | outcome [7] | outcome [8]

CC(C)Sc1ccc(Cl)cc1CON1C(N)=NC(N)=NC1(C)C
inactive: inhibition [3] 6% | outcome [5] | outcome [6] | outcome [7] | outcome [8]
active: growth inhibition [1] 90% | inhibition [2] 66% | growth inhibition [4] 93%

COc1cc(NCC2(CNCc3cn(Cc4ccccc4)c4ccccc34)CCCCC2)nc2ccccc12
active: inhibition [2] 65% | growth inhibition [4] 95%
inactive: growth inhibition [1] 12% | inhibition [3] 5% | outcome [5] | outcome [6] | outcome [7] | outcome [8]

COc1ccc(-c2ccc(NC(=O)c3cccc(C#N)c3)cc2)cc1CN1CCCC(C(N)=O)C1 (configuration not stated)
inactive: growth inhibition [1] 44% | inhibition [2] 12% | inhibition [3] 0% | outcome [5] | outcome [6] | outcome [7] | outcome [8]
active: growth inhibition [4] 98%

Cc1cc(NN=Cc2ccc(F)cc2)c2cc(F)ccc2n1
active: growth inhibition [1] 61% | growth inhibition [4] 101%
inactive: inhibition [2] 6% | inhibition [3] -4% | outcome [5] | outcome [6] | outcome [7] | outcome [8]

COc1nc2c(N3CCN(CCNCc4ccc5c(n4)NC(=O)CS5)CC3)ccnc2cc1F
inactive: inhibition [2] 18% | inhibition [3] -6% | outcome [5] | outcome [6] | outcome [7] | outcome [8]
active: growth inhibition [1] 96% | growth inhibition [4] 101%

O=C(Nc1ccsc1C(=O)NC1CCCCC1)c1ccc(F)cc1
active: growth inhibition [4] 86%
inactive: growth inhibition [1] 11% | inhibition [2] 3% | inhibition [3] 6% | outcome [5] | outcome [6] | outcome [7] | outcome [8]

NC1=NC(c2ccccc2)(c2ccccc2)C(=O)N1CCCCc1ccccn1
active: growth inhibition [1] 56% | growth inhibition [4] 94%
inactive: inhibition [2] 10% | inhibition [3] -4% | outcome [5] | outcome [6] | outcome [7] | outcome [8]

COc1ccc(N2CCN(CCCCNC(=O)c3ccc(/C=C/c4ccc(Cl)c(Cl)c4)cc3)CC2)c(OC)c1
active: growth inhibition [1] 51% | inhibition [2] 51% | growth inhibition [4] 101%
inactive: inhibition [3] -8% | outcome [5] | outcome [6] | outcome [7] | outcome [8]

Cc1ccc(S(=O)(=O)N2CCCN(C(=O)c3cc(-c4ccccc4)n[nH]3)CC2)cc1
active: growth inhibition [1] 93% | growth inhibition [4] 96%
inactive: inhibition [2] 11% | inhibition [3] -2% | outcome [5] | outcome [6] | outcome [7] | outcome [8]

CCCCCn1c(Sc2ccc(C#N)c([N+](=O)[O-])c2)nnc1-c1ccccc1
inactive: growth inhibition [1] 15% | inhibition [2] 22% | inhibition [3] -2% | outcome [5] | outcome [6] | outcome [7] | outcome [8]
active: growth inhibition [4] 93%

Cc1cc(CNCCCCCCNCc2cccc([N+](=O)[O-])c2)ccc1O
inactive: growth inhibition [1] -1% | inhibition [2] 13% | inhibition [3] -8% | outcome [5] | outcome [6] | outcome [7] | outcome [8]
active: growth inhibition [4] 90%

CCC(CSC1CCCCC1)N(C)CCN(C)C(CC)CSC1CCCCC1 (configuration not stated)
active: growth inhibition [1] 98% | inhibition [2] 84% | growth inhibition [4] 98%
inactive: inhibition [3] -4% | outcome [5] | outcome [6] | outcome [7] | outcome [8]

Cc1noc(C)c1-c1ccc2c(Nc3ccccc3C(C)(C)C)c(C(=O)NCc3ccc4c(c3)OCO4)cnc2c1
inactive: inhibition [2] 37% | inhibition [3] -3% | outcome [5] | outcome [6] | outcome [7] | outcome [8]
active: growth inhibition [1] 88% | growth inhibition [4] 96%

Fc1ccc(CN2CCN(c3ncnc4cc(-c5ccccc5)sc34)CC2)cc1
active: growth inhibition [1] 82% | growth inhibition [4] 82%
inactive: inhibition [2] 7% | inhibition [3] 4% | outcome [5] | outcome [6] | outcome [7] | outcome [8]

c1cc(CN2CCN(CCN3CCOCC3)CC2)cc(-c2csc(-c3nc4ccccc4[nH]3)c2)c1
inactive: inhibition [2] 27% | inhibition [3] -8% | outcome [5] | outcome [6] | outcome [7] | outcome [8]
active: growth inhibition [1] 99% | growth inhibition [4] 100%

Cc1cccn2c(=O)c3cc(C(=O)NCCc4ccccc4)c(=N)n(CCCOC(C)C)c3nc12
inactive: growth inhibition [1] 40% | inhibition [2] 19% | inhibition [3] -3% | outcome [5] | outcome [6] | outcome [7] | outcome [8]
active: growth inhibition [4] 101%

CN1CCN(CCCN(Cc2cccc(-c3cccc(CNC4CCCC4)c3)c2)C(=O)CCC2CCCC2)CC1
inactive: inhibition [2] 35% | inhibition [3] -3% | outcome [5] | outcome [6] | outcome [7] | outcome [8]
active: growth inhibition [1] 96% | growth inhibition [4] 100%

CC(C)Sc1nc2c(c(=O)n1CCc1ccccc1)C1(CCCCC1)Cc1ccccc1-2
inactive: growth inhibition [1] 5% | inhibition [2] 8% | inhibition [3] 1% | outcome [5] | outcome [6] | outcome [7] | outcome [8]
active: growth inhibition [4] 92%

CC(C)(C)OC(=O)NCc1ccc(Nc2nnc(-c3ccc(OCC(=O)NC[C@@H]4CC[C@H]5C[C@@H]4C5(C)C)c([N+](=O)[O-])c3)o2)cc1
inactive: inhibition [2] 29% | inhibition [3] -3% | outcome [5] | outcome [6] | outcome [7] | outcome [8]
active: growth inhibition [1] 52% | growth inhibition [4] 94%

COc1ccccc1CCNc1ncnc2c1[nH]c1ccc(F)cc12
active: growth inhibition [1] 68% | growth inhibition [4] 95%
inactive: inhibition [2] 49% | inhibition [3] 0% | outcome [5] | outcome [6] | outcome [7] | outcome [8]

CCC(=O)OC(CCN(CC)CC)(c1ccccc1)c1ccccc1
active: growth inhibition [4] 98%
inactive: growth inhibition [1] 6% | inhibition [2] 30% | inhibition [3] 4% | outcome [5] | outcome [6] | outcome [7] | outcome [8]

COc1ccc(C=Cc2cc(N)c3ccccc3n2)cc1Br
inactive: inhibition [3] 2% | outcome [5] | outcome [6] | outcome [7] | outcome [8]
active: growth inhibition [1] 88% | inhibition [2] 55% | growth inhibition [4] 101%

O=C1COc2ccc3ccccc3c21
inactive: growth inhibition [1] 3% | inhibition [2] -3% | inhibition [3] 6% | outcome [5] | outcome [6] | outcome [7] | outcome [8]
active: growth inhibition [4] 99%

O=c1[nH]c(=O)n2c(nc3ccccc32)[nH]1
inactive: growth inhibition [1] -1% | inhibition [2] 21% | inhibition [3] 6% | outcome [5] | outcome [6] | outcome [7] | outcome [8]
active: growth inhibition [4] 95%

CCC(O)c1ccc(Br)cc1NC(=O)c1cccc(Cl)c1 (configuration not stated)
inactive: inhibition [2] -3% | inhibition [3] -5% | outcome [5] | outcome [6] | outcome [7] | outcome [8]
active: growth inhibition [1] 52% | growth inhibition [4] 80%

O=C(Nc1cccc(F)c1)N[C@H]1CCN(CCCCCNC(=O)[C@@H]2C[C@H]2c2ccc(Cl)c(Cl)c2)C1
active: growth inhibition [4] 90%
inactive: growth inhibition [1] 1% | inhibition [2] 41% | inhibition [3] -1% | outcome [5] | outcome [6] | outcome [7] | outcome [8]

CCCCNC(=O)[C@@H]1CCCN1C(=O)c1ccc(O)c(-c2ccc(Cl)c(Cl)c2)c1
inactive: inhibition [2] -1% | inhibition [3] -1% | outcome [5] | outcome [6] | outcome [7] | outcome [8]
active: growth inhibition [1] 92% | growth inhibition [4] 98%

Cc1ccc(CNc2ccc3ncc(-c4cccc(C(=O)NCCN(C)C)c4)n3n2)c(C)c1
active: growth inhibition [1] 78% | inhibition [2] 97% | growth inhibition [4] 100%
inactive: inhibition [3] -3% | outcome [5] | outcome [6] | outcome [7] | outcome [8]

CN1CCCN(c2ccnc3cc4c(cc23)N(C(=O)c2ccc(Cl)c(Cl)c2)CC4)CC1
inactive: inhibition [2] 20% | inhibition [3] 2% | outcome [5] | outcome [6] | outcome [7] | outcome [8]
active: growth inhibition [1] 73% | growth inhibition [4] 101%

N#Cc1cc([N+](=O)[O-])ccc1-n1nc(-c2cccc(Cl)c2)n(Cc2ccco2)c1=S
inactive: inhibition [2] 12% | inhibition [3] -1% | outcome [5] | outcome [6] | outcome [7] | outcome [8]
active: growth inhibition [1] 100% | growth inhibition [4] 101%
